FAS TE block = FAS thioesterase domain inhibitors, primary screen, biochemical, fluorescence intensity, uHTS; Fatty acid synthase (Homo sapiens), P49327; hit rate 0.67% among 360,000; recombinant FAS-TE, OMFH fluorogenic substrate, fluorescence endpoint; inhibition, % at 15 µM;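 active = compounds whose normalised, plate-corrected inhibition of enzyme fluorescence in the single-dose primary screen is 50% or more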;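 also: 0% = DMSO with enzyme and 100% = substrate without enzyme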
ADAM10 inh = human ADAM10 inhibitors, primary screen, biochemical, QFRET, HTS; Disintegrin and metalloproteinase domain-containing protein 10 (Homo sapiens), O14672; recombinant ADAM10, EDANS/DABCYL FRET peptide cleavage, 3 h; inhibition, % at 7 µM; hit rate 0.62% among 370,000; AID 720582, 2013;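 active = inhibition above a per-campaign cutoff equal to the mean of compounds falling between control-based bounds plus 3 SD, cut at about 20% in these data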;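 also: 0% = DMSO wells while the 100% control is not disclosed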
NPR1 activator = GC-A stimulated cGMP production enhancers – HEK293 GC-A cells, cGMP TR-FRET, EC30 ANP, primary screen; Atrial natriuretic peptide receptor 1 (Homo sapiens), P16066; 0% at EC30 ANP, 100% saturating ANP; activation, % at 10 µM; hit rate 0.14% among 370,000; in the data active = activation above about 40%
ADAM17 inh = ADAM17 inhibitors, primary screen, biochemical, QFRET; hit rate 0.83% among 370,000; inhibition, % at 6.95 µM; recombinant ADAM17, EDANS/DABCYL FRET peptide cleavage; Disintegrin and metalloproteinase domain-containing protein 17 (Homo sapiens), P78536; AID 720648, 2013;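 active = inhibition above the mean of compounds lying between control limits plus 3 SD, set per campaign, cut at about 8.5% in these data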;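 also: 0% = DMSO-only wells as the low control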
NPR2 activator = human GC-B receptor activators, primary screen, HEK293 GC-B cells, cGMP TR-FRET, EC30 CNP; Atrial natriuretic peptide receptor 2 (Homo sapiens), P20594; 0% at EC30 CNP, 100% saturating CNP; activation, % at 10 µM; hit rate 0.11% among 370,000;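 active = activation at 10 µM reaching about 35% in either raw or pattern-adjusted values, limit read from the data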
FAS-TE inh conf = FAS thioesterase domain inhibitors, confirmation, biochemical, fluorescence intensity, single concentration; inhibition, % at 15 µM; recombinant FAS-TE, OMFH fluorogenic substrate; AID 624325, 2012; shares compounds with FAS TE block; hit rate 45% among 2,300;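 active = compounds inhibiting the enzyme by at least 50% at 15 µM in any one of the replicates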;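 also: 0% = enzyme with DMSO only and 100% = wells lacking enzyme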
An asterisk follows results filed as active; i = inactive; . = not tested or not shown. Rows were chosen to be rich in hits. Some 2% of all compounds tested hit in one or more screens of this group.

SMILES | FAS TE block | ADAM10 inh | NPR1 activator | ADAM17 inh | NPR2 activator | FAS-TE inh conf
O=C(O)CCN(CC(=O)c1ccc(Cl)cc1)S(=O)(=O)c1ccc([N+](=O)[O-])cc1 | 75* | 14 | 4 | 4 | 4 | 72*
COC(=O)c1nn(-c2ccccc2)c(Sc2ccccc2)c1/C=N/O | -6 | -4 | 20 | -4 | 1 | .
N#Cc1cc(-c2ccccc2)cn(Cc2c(Cl)cccc2Cl)c1=O | 62* | -36 | -6 | -10 | -4 | 25*
CCn1c(CSc2nc3ccccc3s2)n[nH]c1=S | -2 | 11 | -2 | 3 | -2 | .
CCOc1ccc(NC(=O)CN(c2ccc([N+](=O)[O-])cc2)S(=O)(=O)c2ccccc2)cc1 | 55* | 17 | -5 | 8 | -5 | 37*
Cc1cn(C2OC(COC(=O)c3ccccc3)C(OC(=O)c3ccccc3)C2OC(=O)c2ccccc2)c(=O)[nH]c1=O (centres undefined) | 87* | 0 | -4 | -3 | 4 | 5
CN1C(=O)/C(=C/c2cc(N=Nc3ccccc3)ccc2O)SC1=S | 58* | 6 | -2 | 1 | -12 | 14
CC(O)(c1ccc(F)c(F)c1)c1nc(/C=C/c2ccc(C(F)(F)F)cc2)cs1 (centres undefined) | 26 | 11 | 1 | 8 | 8 | .
CC1CCN(C(=O)COC(=O)c2cc([N+](=O)[O-])ccc2N2CCOCC2)CC1 | 71* | 3 | 2 | -1 | 2 | 82*
CCc1nc2c(OCCC3CCCCC3)cccn2c1N(C)C(=O)CC(C)C | 14 | -11 | -2 | -4 | 0 | .
Cc1cccn2c(=O)nc(SCC(=O)N3N=C(c4cccs4)CC3c3ccc(F)cc3)nc12 (centres undefined) | 54* | -7 | 1 | -5 | -1 | 41
Cc1nn(-c2ccccc2)c2c1C(c1ccc([N+](=O)[O-])cc1)N1C(=N2)C(=O)Nc2ccccc21 (centres undefined) | 79* | 19 | -8 | 8 | -7 | 1
COC(=O)c1ccc2nc(-c3ccc(F)cc3)c(Cc3cccc(F)c3)n2c1 | 19 | -25 | 28 | -5 | 39* | .
Cc1cc(/C=C(\C#N)C(=O)Nc2ccc(F)cc2)c(C)n1-c1ccc(N2CCOCC2)c([N+](=O)[O-])c1 | 62* | 2 | 8 | 0 | 2 | -2
O=C(C(=O)N1CCC(CNS(=O)(=O)Cc2ccccc2)CC1)c1cccs1 | . | 3 | -1 | -1 | 4 | .
CC1(C)CC2CC(C)(CN2S(=O)(=O)c2ccc(C(=O)Nc3cc(S(=O)(=O)N4CCOCC4)ccc3Cl)cc2)C1 (centres undefined) | 76* | 1 | -3 | 2 | 3 | 23
CC(=O)N1CCN(c2ccccc2NC(=O)c2ccc(-c3cccc([N+](=O)[O-])c3)o2)CC1 | 66* | -2 | 1 | -2 | 2 | 42*
CCCCCCCCN1C(=O)[C@@H](CC(=O)NCCCN2CCCC2=O)C[C@@]2(C(=O)OC)C1=C[C@H](COCc1ccccc1)O[C@@H]2C | . | -1 | 4 | -1 | 10 | .
Cc1ccc(-n2c(SCC(=O)Nc3ccc(OCc4ccccc4)cc3)nnc2-c2ccccc2)cc1 | . | -7 | -1 | -4 | 0 | .
CC(C)C(NC(=O)C12CC3CC(CC(C3)C1)C2)C(=O)N/N=C/C1=C(N2CCOCC2)C(=C\c2ccc([N+](=O)[O-])cc2)/CC1 (centres undefined) | 79* | -2 | -1 | -2 | -6 | 7
O=C(Nc1ccccc1Cl)c1cc(C2CCCCN2S(=O)(=O)c2ccccc2)on1 (centres undefined) | 22 | 17 | 0 | 4 | 2 | .
Cc1cc(NC(=O)CSc2nc3ccccc3cc2C#N)no1 | -6 | -2 | -18 | -1 | -9 | .
C=CCOc1c(OC)cc(/C=N/Nc2cccc(C(=O)O)c2)c(Br)c1Br | 70* | 5 | -6 | 0 | 0 | 84*
Cc1cc(C)cc(N(CC(=O)NC2CCC(C)CC2)S(=O)(=O)c2ccc(Cl)s2)c1 (centres undefined) | . | -5 | -10 | 1 | -6 | .

From PubChem
